# From PubChem
# Tau fluor counter = counter-screen for tau fibril formation inhibitors. tau K18 P301L Alexa594 fluorescence, heparin fibrillization. Potency, µM (series often up to 57.7 µM), inactives show top-dose activity change, negative = decrease. 280,000 tested, 0.93% active. AID 1463; further: potency means the concentration at half of the fitted maximal effect; nearly all actives have a fitted effect of over 55% in size
#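 Human K18 P301L tau (15 uM unlabeled plus 0.24 uM Alexa 594-labeled, final) in 100 mM sodium acetate pH 7 was mixed with compound and 20 uM heparin and incubated 6 hr at 37 C.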
# Tau FP inhib = inhibitors of human tau fibril formation | AID 1468 | Potency, µM (doses to about 57.7 µM), for inactives: top-dose activity, negative = inhibition, usual class: inhibitors | 280,000 tested, 0.39% active | K18 P301L tau heparin fibrillization, Alexa594 FP, 6 h; further: potency means the concentration at half of the fitted maximal effect; nearly all actives have a fitted effect of over 55% in size
# Target sequence (P10636 561-689 P618L limits assumed): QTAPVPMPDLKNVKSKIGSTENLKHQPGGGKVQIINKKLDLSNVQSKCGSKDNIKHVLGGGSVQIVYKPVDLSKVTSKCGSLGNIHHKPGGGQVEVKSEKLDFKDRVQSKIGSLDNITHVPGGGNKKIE
#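 Quantitative HTS format: compounds meet 15 uM recombinant K18 P301L tau and Alexa 594-tau tracer in 100 mM sodium acetate pH 7; 20 uM heparin triggers fibrillization at 37 C over 6 hr; FP gives the signal.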
# Sfp PPTase inh = Sfp phosphopantetheinyl transferase inhibition; Q9F4F7; Biochemical Sfp PPTase activity, qHTS; Potency, µM, for inactives: largest response in the series, negative = inhibition, actives largely listed as inhibitors; 310,000 tested, 3.5% active;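 further: the enzyme is Sfp with the accession as filed and its product quenches rhodamine fluorescence; potency means the concentration at half of the fitted maximal effect; 0% = enzyme reaction without inhibitor and -100% = no enzyme wells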
#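 Reaction rates are the 30-min fluorescence difference (ex 525, em 598 nm) in wells containing 15 nM Sfp, 5 uM rhodamine-CoA and 12.5 uM BHQ-2-YbbR at pH 7.6 with 10 mM MgCl2.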
# G9a inh = inhibitors of human histone lysine methyltransferase G9a. Q96KQ7. G9a H3K9 monomethylation, AlphaScreen, 2 h. Potency, µM (titrated, usually from 102 µM), without a hit: at the top dose activity, negative = inhibition, usual class: inhibitors. 350,000 tested, 8.8% active. AID 504332; further: potency means the concentration at half of the fitted maximal effect; nearly all actives have a fitted effect of over 75% in size
# Target sequence (Q96KQ7 913-1193 limits assumed): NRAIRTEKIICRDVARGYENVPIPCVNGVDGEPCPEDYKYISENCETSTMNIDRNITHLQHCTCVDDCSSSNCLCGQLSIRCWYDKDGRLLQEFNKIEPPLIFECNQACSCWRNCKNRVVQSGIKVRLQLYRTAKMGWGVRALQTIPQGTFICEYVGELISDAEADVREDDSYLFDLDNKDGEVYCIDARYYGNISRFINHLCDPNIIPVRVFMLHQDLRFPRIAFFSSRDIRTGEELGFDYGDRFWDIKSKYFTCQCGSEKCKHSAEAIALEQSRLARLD
#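 Readings reflect AlphaScreen signal from monomethyl-H3K9 antibody detection. HMT at 20 nM; substrate b-H3K9 500 nM; cofactor SAM 20 uM; 2 h RT reaction; compounds tested as titrations in qHTS with 15 min preincubation.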
# FBPA coupling cs = inhibits coupling enzyme system, counter-screen for aldolase hits. coupling enzyme system counterscreen, AmpLite Red fluorescence. activity change, negative = inhibition, % at 58.2 µM, hits read low. 290,000 tested, 0.67% active; in the data active means activity change below about -30%
#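 Activity here indicates interference with the coupling reaction, not aldolase inhibition. Compounds at 57.5 uM final met coupling enzymes for 10 min at RT; substrate and AmpLite Red detection followed, with a 525/598 nm fluorescence read after 20 min.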
# Tau ThT inhib = tau fibrillization inhibition (ThT binding); 270,000 tested, 2.1% active; recombinant tau K18 P301L (four-repeat tau fragment), heparin-induced fibrillization, ThT fluorescence; Potency, µM (highest dose often 57.4 µM), inactives show top-dose activity, negative = inhibition, actives largely listed as inhibitors; further: potency means the concentration at half of the fitted maximal effect; nearly all actives have a fitted effect of over 55% in size
#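 Heparin-induced (20 uM) aggregation of recombinant human K18 P301L tau, 15 uM unlabeled with 0.24 uM labeled, pH 7 acetate buffer, 6 hr at 37 C with compound. Fibrils quantified by 30 uM ThT fluorescence after 1 hr ambient incubation.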
# Starred values were filed as active, the others as inactive; ? = inconclusive; . = no result given; [ ] = dose if it differs, or a comment. In the library only some 11% were active in any assay of this set; here they are far more common. Unless noted, the call rests on the fitted dose curve; in most records, active means well fitted curve in the direction sought with a large enough effect; inconclusive means small, poorly fitted or top-dose-only effect, or another doubt; inactive means no such curve, though single readings can be large; an effect the other way counts as inactive or inconclusive. Unless noted, on the % scale 0 is the no-effect control and ±100 the full control effect.
SMILES,Tau fluor counter,Tau FP inhib,Sfp PPTase inh,G9a inh,FBPA coupling cs,Tau ThT inhib
COc1ccccc1/C=C1/C(=O)N(c2ccc([N+](=O)[O-])cc2)N=C1C,.,.,18%,?,1,.
CCOC(=O)c1c(C)[nH]c(CCC(=O)NCc2ccccc2Cl)c1C,-5%,11%,.,-1%[59 µM],.,-3%
CC(C)CCN(C(=O)CNC(=O)c1ccco1)C(C(=O)NC1CCCCC1)c1cccnc1 (stereo not given),.,.,12%,18%,0,.
Cc1ccc(C(=O)/C=C/c2cn(CC(O)CN3CCc4ccccc43)c3ccccc23)cc1 (stereo not given),?,4%,.,13µM*,.,?
COc1cccc([C@@H]2Oc3ccc(Br)cc3C[C@H]2OC(=O)NCCc2ccc(OC)c(OC)c2)c1,-7%,8%,-10%,.,0,-5%
O=C(Cc1ccccc1F)Nc1nc(-c2ccc(F)c(F)c2)cs1,.,.,1%,9%,2,.
COc1cc(NC(=O)O[C@@H]2C(=O)c3cc(Br)ccc3O[C@H]2c2ccc3c(c2)OCO3)cc(OC)c1OC,-19%,-5%,0%,.,0,-9%
CCCCN(CC)CCCNC(=O)c1cn(CC)c2ccc(S(=O)(=O)N3CCOCC3)cc2c1=O,2%,-8%,.,3%[59 µM],.,2%
CCCCCC[N+](C)(C)CCSSCC[N+](C)(C)CCCCCC,-23%,?,-18%,?,-6,7.1µM*
Cc1ccc(OCC(=O)Nc2ccc(S(=O)(=O)N3CCCC3)cc2)cc1,.,.,-4%,79µM*,0,.
CCn1c(SCC(=O)NC2CC2)nnc1-c1csc(C)c1,.,.,15%,17%,.,.
COc1ccc(NC(C)c2ccccc2)cc1 (stereo not given),-18%,7%,4%,13µM*,-7,-12%
CCCn1c(N2CCN(CC(=O)Nc3ccc4c(c3)OCCO4)CC2)nc2ccccc21,-3%,16%,-4%,50µM*,0,-16%
Cc1cc(SCC(=O)c2ccc(O)c(O)c2)nc2ccccc12,28µM*[quencher],-6%,-9%,10µM*,-5,?
CN(C)S(=O)(=O)N(CC(=O)Nc1ccc(S(=O)(=O)N2CCCC2)cc1)c1ccccc1,.,.,2%,-7%,-1,.
Oc1ccc2ccccc2c1CNc1ccccn1,.,.,-5%,8.9µM*,-9,.
Cc1ccc(N=Nc2ccc(O)c(P(=O)(c3ccccc3)c3ccccc3)c2)cc1,-29%,10%,2%,?,4,?
COc1ccc(NC(=S)NCCc2ccc(S(N)(=O)=O)cc2)c(OC)c1,0%,-12%,?,35µM*,-1,0%
O=c1c2cn[nH]c2[nH]c(=S)n1-c1ccccc1Cl,0%,3%,56µM*,45µM*,-1,2%
O=c1[nH]c(N/N=C\c2ccc3c(c2)OCO3)nc2ccccc12,6%,7%,20µM*,.,2,4%
Cc1cc(C)n(-c2nc(NCC3CCCO3)c3c4c(sc3n2)COC(C)(C)C4)n1 (stereo not given),-8%,1%,-2%,1.8µM*,-5,-12%
O=C(c1ccccc1)N1N=C(c2cccs2)CC1c1ccccc1O (stereo not given),.,.,?,-4%,-3,.
COc1ccc(C)c2sc(NNC(=O)COc3ccccc3)nc12,-8%,7%,56µM*,?,1,-4%
COc1ccc(S(=O)(=O)Nc2ccc(-n3cnnn3)cc2)cc1Br,.,.,.,56µM*,.,.
CCOC(=O)c1ccc(NC(=O)COc2ccc(CNCCO)cc2OCC)cc1,0%,-1%,16%,12%[12.7 µM],3,-4%
SMILES,Tau fluor counter,Tau FP inhib,Sfp PPTase inh,G9a inh,FBPA coupling cs,Tau ThT inhib
Cc1ccc2c(=O)cc(C(=O)Nc3sc4c(c3C(N)=O)CCCC4)oc2c1,-14%,-12%,.,-22%[59 µM],.,-16%
CC(=O)Nc1ccc(S(=O)(=O)N(C)CC(=O)OCC(=O)N2CC(C)OC(C)C2)cc1 (stereo not given),.,.,.,30%[12.7 µM],.,.
COC(=O)c1ccc(N=Nc2c(C)[nH]n(-c3ccccc3)c2=O)cc1,.,.,-5%,8.9µM*,0,.
Cc1ccccc1NCC(=O)c1ccc(Br)cc1,-27%,4%,45µM*,?,5,?
COc1ccc(-c2cc(=O)[nH]c(=O)[nH]2)cc1,2%,1%,22%,18%[59 µM],3,-1%
C=CCC1NCCc2c(Br)cccc21 (stereo not given),-2%,5%,25%,22µM*,3,-6%
Cc1n[nH]c(=O)nc1NCc1ccccc1,1%,-1%,4%,29%,0,2%
Nn1c(-c2ccccn2)nnc1-c1ccccn1,2%,-1%,2%,16%[12.7 µM],0,-9%
C/C=C/C=C/C(=O)Nc1nccs1,-11%,0%,35µM*,-11%[59 µM],-4,-16%
COCCn1c(C)cc(/C=C2/NC(=O)N(c3cccc(Cl)c3)C2=O)c1C,?,7%,11%,50µM*,-3,?
NS(=O)(=O)c1ccc(N/C=C\C(=O)c2ccc3ccccc3c2)cc1,-12%,-17%,-5%,8.9µM*,0,?
CCOC(=O)c1c(NC(=O)CSc2nncs2)sc(C)c1C,-7%,1%,-8%,10µM*,0,-4%
COc1cccc(/C=C2/Sc3ccc(C(=O)NCCN4CCCCCC4)cc3NC2=O)c1,.,.,45µM*,40µM*,-1,.
CCOC(=O)c1cc(S(=O)(=O)N2CCN(c3ccccc3)CC2)[nH]n1,-6%,0%,.,?,.,-4%
COc1cc(/C=N/N=C2/C(=O)Nc3ccccc32)cc(OC)c1O,?,?,-18%,2.8µM*,-1,11µM*
O=C(NNc1ccc(O)cc1)c1ccc(Br)cc1,?,?,13µM*,1.6µM*,1,16µM*
Cc1nnc(SCc2ccccc2Cl)c2cc3sccc3n12,-20%,0%,.,?,.,?
Cc1ccc(NC(=O)CC2Sc3ccc(C(F)(F)F)cc3NC2=O)cc1 (stereo not given),13%,-11%,.,-5%[59 µM],.,15%
COc1ccc(C(C2C(=O)CC(C)(C)CC2=O)C2C(=O)CC(C)(C)CC2=O)cc1COCC(F)(F)F,-3%,-3%,?,?,7,?
